Measurements as given in PubChem BioAssay AID1159580 (chemical genetic matrix, 2015).
“And” between values parts separate entries of the source, which are not always exact repeats. Equal values may be shown once. Hit rate of the full screen: of about 5,500 compounds, about 2,000 (36%) were called active. Inconclusive results (about 18%) are left out. Cut-off read from the data, not from the text of the source: active = normalized growth mostly below about 0.91 (no sharp cut-off); inconclusive = no clear call, values can overlap the other calls; inactive = mostly above about 0.92. The list shows a part of the results.

Test: chemical genetic growth profiling, strain panel (AID 1159580);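 note: tested at 20 µM; growth read once vehicle control cultures reached saturation at 30 °C; 1 = growth at the plate median or of vehicle wells; lower values mean less growth of the strain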
Settings: S. cerevisiae deletion strains, growth OD

Measured: normalized growth

CC(C)Cn1c(=O)n(C)c(=O)c2[nH]cnc21
inactive: locus YAL013W, strain DEP1, active compounds read low 0.999 | locus YAL021C, strain ccr4, active compounds read low 1.03 and 0.994 | locus YAL026C, strain drs2, active compounds read low 1 and 1.03 | locus YAL030W, strain snc1, active compounds read low 0.99 and 1 | locus YAL040C, strain CLN3, active compounds read low 0.982 | locus YBL061C, strain skt5, active compounds read low 0.992 and 1.02 | locus YBR009C, strain hhf1, active compounds read low 1.01 and 0.995 | locus YBR021W, strain FUR4, active compounds read low 0.966 | locus YBR023C, strain chs3, active compounds read low 1 and 1.01 | locus YBR171W, strain sec66, active compounds read low 0.998 and 1.03 | locus YBR229C, strain ROT2, active compounds read low 0.982 | locus YBR231C, strain swc5, active compounds read low 0.989 and 1.01 | locus YBR279W, strain paf1, active compounds read low 0.996 and 1 | locus YCL011C, strain gbp2, active compounds read low 1.01 and 1 | locus YCL016C, strain dcc1, active compounds read low 0.984 and 0.981 | locus YCL029C, strain bik1, active compounds read low 0.984 | locus YCL061C, strain MRC1 (second series), active compounds read low 0.984 | locus YCL061C, strain MRC1, active compounds read low 1 | locus YCL069W, strain vba3, active compounds read low 1 | locus YCR088W, strain abp1, active compounds read low 1 and 1.01 | locus YDL005C, strain med2, active compounds read low 1 and 1.01 | locus YDL035C, strain GPR1, active compounds read low 1.01 | locus YDL040C, strain nat1, active compounds read low 0.988 and 1.01 | locus YDL074C, strain BRE1, active compounds read low 1.03 | locus YDL101C, strain DUN1, active compounds read low 0.984 | locus YDL134C, strain PPH21, active compounds read low 0.991 | locus YDL185W, strain tfp1, active compounds read low 0.988 | locus YDL192W, strain arf1, active compounds read low 0.996 | locus YDR001C, strain nth1, active compounds read low 1 and 1.01 | locus YDR069C, strain doa4, active compounds read low 0.987 and 1.02 | locus YDR101C, strain arx1, active compounds read low 0.989 | locus YDR137W, strain rgp1, active compounds read low 0.976 and 0.984 | locus YDR150W, strain NUM1, active compounds read low 0.998 and 0.994 | locus YDR159W, strain sac3, active compounds read low 0.965 and 1.04 | locus YDR162C, strain NBP2, active compounds read low 1.03 | locus YDR195W, strain ref2 0.969 and 0.994 | locus YDR297W, strain sur2, active compounds read low 0.987 and 1 | locus YDR318W, strain mcm21, active compounds read low 0.974 | locus YDR334W, strain swr1, active compounds read low 1.04 and 1.03 | locus YDR335W, strain msn5, active compounds read low 1.01 | locus YDR363W, strain ESC2, active compounds read low 0.991 | locus YDR388W, active compounds read low 0.985 | locus YDR392W, strain spt3, active compounds read low 1 and 0.935 | locus YDR502C, strain sam2, active compounds read low 0.997 | locus YEL003W, strain gim4, active compounds read low 1.02 | locus YEL037C, strain rad23, active compounds read low 1.02 and 1.01 | locus YEL061C, strain CIN8 (second series), active compounds read low 1.03 and 1 | locus YEL061C, strain CIN8, active compounds read low 0.995 | locus YER002W, strain NOP16, active compounds read low 0.994 | locus YER015W, strain faa2, active compounds read low 1.01 and 1 | locus YER016W, strain bim1, active compounds read low 0.987 and 1.01 | locus YER110C, active compounds read low 0.977 | locus YER111C, strain swi4, active compounds read low 0.977 and 1.02 | locus YER155C, strain BEM2 (second series), active compounds read low 1.01 | locus YER155C, strain BEM2, active compounds read low 0.984 | locus YER167W, strain BCK2, active compounds read low 0.964 | locus YFR010W, strain ubp6, active compounds read low 1.01 and 1.03 | locus YGL078C, strain dbp3, active compounds read low 0.992 | locus YGL086W, strain mad1, active compounds read low 0.951 | locus YGL167C, strain pmr1, active compounds read low 0.995 and 1.01 | locus YGL173C, strain kem1, active compounds read low 1 and 1.02 | locus YGL227W, strain vid30, active compounds read low 0.973 and 1.01 | locus YGL240W, strain doc1, active compounds read low 1.02 and 1.03 | locus YGL248W, strain PDE1, active compounds read low 0.984 | locus YGL253W, strain hxk2, active compounds read low 1.01 and 1.04 | locus YGR078C, strain PAC10, active compounds read low 1.03 | locus YGR135W, strain pre9, active compounds read low 0.998 | locus YGR229C, strain SMI1, active compounds read low 1 | locus YGR252W, strain gcn5, active compounds read low 0.955 | locus YHR013C, strain ard1, active compounds read low 0.972 and 0.993 | locus YHR027C, strain rpn1, active compounds read low 0.994 and 1.01 | locus YHR030C, strain SLT2, active compounds read low 0.99 and 0.987 and 0.97 | locus YHR079C, strain IRE1 (second series), active compounds read low 0.996 | locus YHR079C, strain IRE1, active compounds read low 0.99 and 0.969 | locus YHR094C, strain hxt1, active compounds read low 0.985 | locus YHR129C, strain ARP1, active compounds read low 0.99 | locus YHR142W, strain chs7, active compounds read low 0.983 and 1 | locus YHR200W, strain rpn10, active compounds read low 0.982 | locus YIL066C, strain RNR3, active compounds read low 0.965 | locus YIL073C, strain SPO22, active compounds read low 0.944 | locus YIL125W, strain kgd1, active compounds read low 0.996 | locus YIR030C, strain dcg1, active compounds read low 0.987 | locus YJL092W, strain hpr5, active compounds read low 1.01 and 1 | locus YJL095W, strain BCK1 (second series), active compounds read low 0.991 and 1.01 | locus YJL095W, strain BCK1, active compounds read low 0.992 and 1.01 and 0.971 | locus YJL115W, strain asf1, active compounds read low 1.01 | locus YJL129C, strain trk1, active compounds read low 0.974 and 1 | locus YJL134W, strain LCB3, active compounds read low 0.984 | locus YJL154C, strain vps35, active compounds read low 1.01 | locus YJL164C, strain tpk1, active compounds read low 1 and 0.973 | locus YJL166W, strain qcr8, active compounds read low 1.02 and 1.01 | locus YJL168C, strain set2, active compounds read low 0.995 | locus YJL187C, strain SWE1 (second series), active compounds read low 0.998 | locus YJL187C, strain SWE1, active compounds read low 1 and 0.99 | locus YJR043C, strain POL32, active compounds read low 0.983 | locus YJR066W, strain TOR1, active compounds read low 0.923 and 0.916
